# Laboratory results published in PubChem BioAssay (NCATS).
# Where “and” joins values, the source holds several entries; their conditions need not be identical. Equal entries are not always repeated. A number with no mark means an inactive call. Results filed as inconclusive are left out. Where a call stands in place of a potency, no number is given. Calls of active or inactive are those of the source. Unless noted, the call rests on the fitted dose curve; in most records, active means well fitted curve in the direction sought with a large enough effect; inconclusive means small, poorly fitted or top-dose-only effect, or another doubt; inactive means no such curve, though single readings can be large; an effect the other way counts as inactive or inconclusive.
# Tests used:
# C33A = test: Primary qHTS to identify gynecologic anti-cancer compounds using libraries of approved drugs and bioactive compounds (AID 1345084); settings: Gynecologic cancer cell panel viability, ATPlite luminescence, 48 h; series mostly up to 57.5 µM; further: nearly all actives have a fitted effect of over 55% in size; further: potency means the concentration at half of the fitted maximal effect
# How it was run: (§1)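 Five-concentration response, 48 h; readout is ATP-driven luciferase luminescence.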
# CAOV3 = test: as above; settings: Gynecologic cancer cell panel viability, ATPlite luminescence, 48 h; series mostly up to 57.5 µM
# How it was run: as §1
# Es-2 = test: as above; settings: Gynecologic cancer cell panel viability, ATPlite luminescence, 48 h; series mostly up to 57.5 µM
# How it was run: as §1
# HeLa = test: as above; settings: Gynecologic cancer cell panel viability, ATPlite luminescence, 48 h; series mostly up to 57.5 µM
# How it was run: as §1
# Hek293T = test: as above; settings: Gynecologic cancer cell panel viability, ATPlite luminescence, 48 h, control line for the selectivity index; series mostly up to 57.5 µM
# How it was run: as §1
# JEG-3 = test: as above; settings: Gynecologic cancer cell panel viability, ATPlite luminescence, 48 h; series mostly up to 57.5 µM
# How it was run: as §1
# OV90 = test: as above; settings: Gynecologic cancer cell panel viability, ATPlite luminescence, 48 h; series mostly up to 57.5 µM
# How it was run: as §1
# PA-1 = test: as above; settings: Gynecologic cancer cell panel viability, ATPlite luminescence, 48 h; series mostly up to 57.5 µM
# How it was run: as §1
# SKOV3 = test: as above; settings: Gynecologic cancer cell panel viability, ATPlite luminescence, 48 h; series mostly up to 57.5 µM
# How it was run: as §1
# Tov-21-G = test: as above; settings: Gynecologic cancer cell panel viability, ATPlite luminescence, 48 h; series mostly up to 57.5 µM
# How it was run: as §1
# Tov112D = test: as above; settings: Gynecologic cancer cell panel viability, ATPlite luminescence, 48 h; series mostly up to 57.5 µM
# How it was run: as §1
# [1] = Drug repurposing screens with cells derived from glioblastoma tumor samples (AID 1345199); settings: GBM patient neurospheres viability, ATP luminescence, 48 h; further: nearly all actives have a fitted effect of over 40% in size; further: potency means the concentration at half of the fitted maximal effect
# How it was run: (§2)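 Four patient lines of CD133+ GBM neurospheres were screened at several concentrations; hits were retested in those lines plus three slower-growing GBM lines, using 48-hour treatment and ATP-based viability.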
# astro = test: as above; settings: viability, ATP luminescence, 48 h; series mostly up to 45.9 µM
# How it was run: as §2
# CASKI = test: Primary qHTS to identify gynecologic anti-cancer compounds using libraries of approved drugs and bioactive compounds (AID 1345084); settings: Gynecologic cancer cell panel viability, ATPlite luminescence, 48 h; series mostly up to 57.5 µM; further: nearly all actives have a fitted effect of over 55% in size; further: potency means the concentration at half of the fitted maximal effect
# How it was run: as §1
# [2] = target: Nuclear receptor subfamily 1 group I member 2 (Rattus norvegicus) (UniProt Q9R1A7); test: qHTS assay for small molecule activators of the rat pregnane X receptor (rPXR) signaling pathway (AID 651751; call rule not given here); settings: rPXR reporter cells, luciferase (One-Glo), 24 h
# Chain of Nuclear receptor subfamily 1 group I member 2 (Rattus norvegicus) (Q9R1A7 whole entry, looked up): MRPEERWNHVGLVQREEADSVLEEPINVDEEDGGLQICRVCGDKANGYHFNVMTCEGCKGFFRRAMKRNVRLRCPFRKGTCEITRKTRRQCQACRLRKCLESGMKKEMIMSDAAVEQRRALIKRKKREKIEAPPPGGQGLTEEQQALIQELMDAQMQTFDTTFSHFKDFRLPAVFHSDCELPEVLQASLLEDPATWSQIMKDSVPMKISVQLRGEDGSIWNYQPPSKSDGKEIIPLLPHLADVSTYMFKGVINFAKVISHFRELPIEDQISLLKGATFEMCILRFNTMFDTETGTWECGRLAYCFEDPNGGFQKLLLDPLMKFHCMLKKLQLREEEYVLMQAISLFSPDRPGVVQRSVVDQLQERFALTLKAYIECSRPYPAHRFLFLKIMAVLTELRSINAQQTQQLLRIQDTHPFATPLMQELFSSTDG
# [3] = qHTS assay for small molecule activators of the human pregnane X receptor (PXR) signaling pathway (AID 720659; call rule not given here)
# [4] = at 45.9 µM (top of the series), tumour line B
# [5] = at 45.9 µM (top of the series), tumour line D
# [6] = at 46.1 µM (top of the series), tumour line C
# [7] = at 20 µM (top of the series), tumour line C
# [8] = at 21.2 µM (top of the series), tumour line B
# [9] = at 46 µM (top of the series), tumour line A
structure (smiles),measurement,setting,value
CC(C)NC[C@@H](O)COc1cccc2ccccc12,Potency,C33A,inactive
same,Potency,CAOV3,inactive
same,Potency,Es-2,inactive
same,Potency,HeLa,inactive
same,Potency,Hek293T,inactive
same,Potency,JEG-3,inactive
same,Potency,OV90,inactive
same,Potency,PA-1,inactive
same,Potency,SKOV3,inactive
same,Potency,Tov-21-G,inactive
same,Potency,Tov112D,inactive
same,"activity, negative = cell killing",[1]; [4],-11.2%
same,"activity, negative = cell killing",[1]; [5],-22.3%
same,"activity, negative = cell killing",[1]; [6],-5.6%
same,Potency,[1]; tumour line A,28.2 µM (active)
same,Potency,astro,inactive
O=C(O)c1cc2cc(Cc3cccnc3)ccc2o1,"activity, negative = cell killing",[1]; [4],-16.4%
same,"activity, negative = cell killing",[1]; [5],-17.6%
same,Potency,astro,inactive
CC(=O)OCC(=O)[C@@]12OC(C)(C)O[C@@H]1C[C@H]1[C@@H]3C[C@H](F)C4=CC(=O)C=C[C@]4(C)[C@@]3(F)[C@@H](O)C[C@@]12C,Potency,C33A,inactive
same,Potency,CASKI,inactive
same,Potency,Es-2,inactive
same,Potency,HeLa,inactive
same,Potency,Hek293T,inactive
same,Potency,JEG-3,inactive
same,Potency,OV90,inactive
same,Potency,PA-1,inactive
same,Potency,SKOV3,inactive
same,Potency,Tov-21-G,inactive
same,Potency,Tov112D,inactive
same,"activity, negative = cell killing",[1]; [7],-14.9%
same,"activity, negative = cell killing",[1]; [8],-15.5%
same,"activity, negative = cell killing","[1]; at 21.3 µM (top of the series), tumour line A",-1.98%
COc1cccc(OC)c1C(=O)N[C@@H]1C(=O)N2[C@@H]1SC(C)(C)[C@@H]2C(=O)O,Potency,C33A,inactive
same,Potency,CASKI,inactive
same,Potency,Es-2,inactive
same,Potency,HeLa,inactive
same,Potency,Hek293T,inactive
same,Potency,JEG-3,inactive
same,Potency,OV90,inactive
same,Potency,PA-1,inactive
same,Potency,SKOV3,inactive
same,Potency,Tov-21-G,inactive
same,Potency,Tov112D,inactive
same,"activity, negative = cell killing",[1]; [4],-0.637%
same,"activity, negative = cell killing",[1]; [5],-7.13%
same,"activity, negative = cell killing",[1]; [9],-15.4%
same,"activity, negative = cell killing",[1]; [6],14.7%
same,Potency,astro,inactive
CC[C@H](C)C(=O)O[C@H]1CCC=C2C=C[C@H](C)[C@H](CC[C@@H]3C[C@@H](O)CC(=O)O3)[C@H]21,Potency,astro,2 µM (active)
C[C@@H]1C(=O)NC2=Nc3cccc(Cl)c3CN21,"activity, negative = cell killing",[1]; [4],-5.98%
same,"activity, negative = cell killing",[1]; [5],-24.2%
same,"activity, negative = cell killing",[1]; [6],-18.1%
same,Potency,astro,inactive
CCCC1O[C@@H]2C[C@H]3[C@@H]4CCC5=CC(=O)C=C[C@]5(C)[C@H]4[C@@H](O)C[C@]3(C)[C@]2(C(=O)CO)O1 (some centres undefined),"activity, negative = cell killing",[1]; [4],-17.2%
same,"activity, negative = cell killing",[1]; [5],-5.46%
same,"activity, negative = cell killing",[1]; [6],-20.2%
CC(C)C[C@H]1C(=O)N2CCC[C@H]2[C@]2(O)O[C@](NC(=O)[C@@H]3C=C4c5cccc6[nH]c(Br)c(c56)C[C@H]4N(C)C3)(C(C)C)C(=O)N12,"activity, negative = cell killing",[1]; [4],-7.46%
same,"activity, negative = cell killing",[1]; [6],12.4%
same,Potency,[1]; tumour line A,2.24 µM (active)
same,Potency,astro,inactive
CCCCOc1cc(C(=O)NCCN(CC)CC)c2ccccc2n1,Potency,C33A,inactive
same,Potency,CASKI,inactive
same,Potency,Hek293T,inactive
same,Potency,JEG-3,inactive
same,Potency,Tov112D,inactive
same,"activity, negative = cell killing",[1]; [7],9.91%
same,"activity, negative = cell killing",[1]; [8],-15.3%
same,Potency,[1]; tumour line A,3.98 µM (active)
same,Potency,astro,inactive
CN(C)/N=N/c1nc[nH]c1C(N)=O,Potency,CAOV3,inactive
same,Potency,JEG-3,inactive
same,"activity, negative = cell killing",[1]; [4],-24.8%
same,"activity, negative = cell killing",[1]; [5],-1.38%
same,"activity, negative = cell killing",[1]; [9],-11.7%
same,"activity, negative = cell killing",[1]; [6],-12%
same,Potency,astro,inactive
same,max response,[2],-2.27%
same,outcome,[3],inactive
CCC(NC(C)C)C(O)c1ccc(O)c(O)c1 (centres undefined),"activity, negative = cell killing",[1]; [4],-1.77%
same,"activity, negative = cell killing",[1]; [5],12.5%
same,"activity, negative = cell killing",[1]; [9],-20.2%
same,"activity, negative = cell killing",[1]; [6],-19.2%
same,Potency,astro,inactive
CC(C)COC(=O)OCN1C(=O)CN(CCN2CC(=O)N(COC(=O)OCC(C)C)C(=O)C2)CC1=O,"activity, negative = cell killing",[1]; [4],-7.7%
same,"activity, negative = cell killing",[1]; [5],-16.2%
same,"activity, negative = cell killing",[1]; [9],-10.8%
same,"activity, negative = cell killing",[1]; [6],-11%
same,Potency,astro,inactive
CC(Cc1ccccc1)(NC(=O)CN)c1ccccc1 (centres undefined),Potency,C33A,inactive
same,Potency,CASKI,inactive
same,Potency,Es-2,inactive
same,Potency,HeLa,inactive
same,Potency,Hek293T,inactive
same,Potency,JEG-3,inactive
same,Potency,OV90,inactive
same,Potency,PA-1,inactive
same,Potency,SKOV3,inactive
same,Potency,Tov-21-G,inactive
same,Potency,Tov112D,inactive
same,"activity, negative = cell killing",[1]; [4],-9.21%
same,"activity, negative = cell killing",[1]; [5],3.89%
same,"activity, negative = cell killing",[1]; [6],-26.6%
same,Potency,[1]; tumour line A,20 µM (active)
same,Potency,astro,inactive
CC1(C)CCC(NC(=O)[C@@H](N)CCC(=O)O)CC1,"activity, negative = cell killing",[1]; [4],-9.8%
same,"activity, negative = cell killing",[1]; [5],-20.2%
same,"activity, negative = cell killing",[1]; [9],-26.1%
same,"activity, negative = cell killing",[1]; [6],-24.2%
CCCn1c(=O)[nH]c(=O)c2[nH]cnc21,"activity, negative = cell killing",[1]; [4],-19.3%
same,"activity, negative = cell killing",[1]; [5],9.35%
same,"activity, negative = cell killing",[1]; [9],-17.3%
same,"activity, negative = cell killing",[1]; [6],-18.8%
same,Potency,astro,inactive
C[C@@H]1CN(CCCn2c3ccccc3c3ccccc32)C[C@H](C)N1,Potency,C33A,22.4 µM (active)
same,Potency,OV90,25.1 µM (active)
same,Potency,astro,12.6 µM (active)
CC(C)N=C(N)/N=C(\N)Nc1ccc(Cl)cc1,Potency,HeLa,inactive
same,Potency,Hek293T,inactive
same,Potency,JEG-3,inactive
same,Potency,OV90,inactive
same,Potency,PA-1,inactive
same,Potency,SKOV3,28.2 µM (active)
same,Potency,Tov-21-G,inactive
same,Potency,Tov112D,inactive
same,"activity, negative = cell killing",[1]; [7],-3.45%
same,"activity, negative = cell killing",[1]; [8],-11.2%
same,"activity, negative = cell killing","[1]; at 21.2 µM (top of the series), tumour line D",-20.6%
same,Potency,astro,inactive
N[C@@H](Cc1cnc[nH]1)C(=O)O,"activity, negative = cell killing",[1]; [4],-11.3%
same,"activity, negative = cell killing",[1]; [5],-9.45%
same,"activity, negative = cell killing",[1]; [6],-12.5%
Cc1c(C(N)=O)cc([N+](=O)[O-])cc1[N+](=O)[O-],Potency,C33A,inactive
same,Potency,CASKI,inactive
same,Potency,Es-2,inactive
same,Potency,HeLa,inactive
same,Potency,Hek293T,inactive
same,Potency,JEG-3,inactive
same,Potency,OV90,inactive
same,Potency,PA-1,inactive
same,Potency,SKOV3,inactive
same,Potency,Tov-21-G,inactive
same,Potency,Tov112D,inactive
same,"activity, negative = cell killing",[1]; [4],-3.44%
same,"activity, negative = cell killing",[1]; [5],-20.3%
same,"activity, negative = cell killing",[1]; [9],-15.4%
same,"activity, negative = cell killing",[1]; [6],1.23%
CC(C)(C)CC(C)(C)c1ccc(O)c(Cc2ccc(Cl)cc2Cl)c1,Potency,C33A,inactive
same,Potency,CAOV3,inactive
same,Potency,CASKI,inactive
same,Potency,JEG-3,inactive
same,Potency,OV90,inactive
same,Potency,PA-1,inactive
same,Potency,Tov-21-G,inactive
same,Potency,Tov112D,inactive
same,Potency,astro,22.4 µM (active)
COC(=O)[C@H]1[C@H]2C[C@H]3c4[nH]c5ccccc5c4CCN3C[C@H]2CC[C@@H]1O,"activity, negative = cell killing",[1]; [4],-4.34%
same,"activity, negative = cell killing",[1]; [5],-13.5%
same,"activity, negative = cell killing",[1]; [6],4.13%
same,Potency,astro,inactive
N[C@H](CO)C(=O)O,"activity, negative = cell killing",[1]; [4],4.31%
same,"activity, negative = cell killing",[1]; [5],-24.3%
same,"activity, negative = cell killing",[1]; [6],2.37%
same,Potency,astro,inactive
C[C@]12CC[C@@H]3c4ccc(O)cc4CC[C@H]3[C@@H]1CC[C@@H]2O,"activity, negative = cell killing",[1]; [4],-16.2%
same,"activity, negative = cell killing",[1]; [6],-20.5%
same,Potency,[1]; tumour line A,31.6 µM (active)
C[N+]1(CCCCC[N+]2(C)CCCC2)CCCC1,"activity, negative = cell killing",[1]; [4],0.364%
same,"activity, negative = cell killing",[1]; [5],-0.863%
same,"activity, negative = cell killing",[1]; [9],-3.4%
same,"activity, negative = cell killing",[1]; [6],-6.31%
Nc1ccn([C@@H]2O[C@H](CO)[C@@H](O)C2(F)F)c(=O)n1,Potency,C33A,inactive
same,Potency,CAOV3,631 nM (active) and 1.12 µM (active)
same,Potency,CASKI,inactive
same,Potency,HeLa,inactive
same,Potency,Hek293T,inactive
same,Potency,JEG-3,inactive
same,Potency,Tov-21-G,inactive
same,Potency,Tov112D,0.178 µM (active)
